Measured values from the supplement of paper PMC7556523.

Each molecule was assayed on Sporothrix brasiliensis CBS 133006 (assay: growth inhibition relative to untreated control; higher = more growth inhibition (more antifungal activity), active = 80 or more; extreme values may be limits of the assay). Conditions: 1 µM; 48 h.
Method in brief: (§1)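 The reported figure is percent growth inhibition relative to untreated cells, from quadruplicate runs. Yeast-form cells of the reference isolates at 1 x 10^5 CFU/ml were exposed to library compounds at a final 1 μM for 48 h at 35°C in 5% CO2, and growth was assessed by microscopy and spectrophotometric readings.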

Growth inhibition, inactive:
Cc1ccc(NC(=O)c2nc[nH]c2C(=O)Nc2nc3ccccc3[nH]2)c(C)c1 17.8%
CC(C)C(C(=O)Nc1ccc(S(=O)(=O)N(C)C)cc1)c1ccc(Cl)cc1 (stereo not given) 17.5%
CCN(CC)C(=O)N1CCN(C)CC1 4%
COc1cncc(-c2cncc(N3CCN(c4ccncc4)CC3)n2)c1 34.2%
Cc1nc2ccccn2c1C(=O)NCc1ccc(Cl)cc1 14%
c1cc(C2=NCCN2)cc(-c2cc(-c3ccc(C4=NCCN4)cc3)no2)c1 5.5%
CNC(=O)CNc1nc(-c2ccccn2)nc2scc(-c3ccccc3)c12 9.5%
O=C(C(Cc1c[nH]c2ccccc12)NS(=O)(=O)c1ccc(Cl)cc1)N1CCCCC1 (stereo not given) 5.75%
COc1ccc(C2CC(c3cccs3)=NN2C(=O)c2ccco2)cc1OC (stereo not given) 0%
NC(=O)c1cc(Br)ccc1OCCOc1ccccc1 23.5%
COc1cccc2c(C)nc(N=C(N)N)nc12 10%
CC(c1cc(Cl)cc(Cl)c1)N(C)c1ncc2c(N)nc(N)nc2n1 (stereo not given) 11.2%
CN1CCN(c2cc(-c3ccc(F)cc3)nc(-c3ccncc3)n2)CC1 7%
O=C1[C@@H](Oc2ccccc2)[C@@H](c2ccc(Cl)cc2)N1CCn1cnc2c(NCc3ccccc3)ncnc21 14%
CC[C@@H]([C@H](C)O)n1ncn(-c2ccc(N3CCN(c4ccc(OC[C@@H]5CO[C@@](Cn6cncn6)(c6ccc(F)cc6F)C5)cc4)CC3)cc2)c1=O 73%
CCS(=O)(=O)N(Cc1ccco1)Cc1cc2ccc(C)cc2nc1O 2.5%
O=C(NCCN1CCCC1)c1cc(NCCN2CCOCC2)nc2ccc(Cl)cc12 4.5%
CCCn1nnc(NC(=O)COc2ccc(C3CCCCC3)cc2)n1 13.2%
Cc1ccc(S(=O)(=O)Nc2ccc(CN3CCN(C(=O)c4cccc(C#N)c4)CC3)cc2)cc1 2%
O=C(COc1cccc(F)c1)Nc1nc(-c2ccccn2)cs1 22.5%

Growth inhibition, active:
O=C(Nc1nnc(-c2ccc(Cl)cc2)o1)c1cccc(C(F)(F)F)c1 100%
CCc1c(C)nc(-n2nc(C)cc2NC(=O)c2ccccc2SC)[nH]c1=O 93.5%

The molecules below were run on Sporothrix schenckii ATCC 32286 in the same assay as above. Conditions: 1 µM; 48 h.
Method in brief: as §1

Growth inhibition, inactive:
CCN(CC)S(=O)(=O)c1ccc(Cl)c(C(=O)Nc2ccc3nc(C)sc3c2)c1 9.75%
Cc1nn2c(=O)c3c([nH]c2c1-c1ccc(Cl)cc1)CCCC3 15.8%
COc1ccc(CCN2CCC(NCc3cccc(N(C)C)c3)CC2)cc1 9.75%
FC(F)(F)c1cc(NCCc2ccccc2)nc(-c2ccccn2)n1 9.75%
O=C(Nc1nc(-c2ccccn2)cs1)C1CC1c1ccccc1F (stereo not given) 34.2%
CC(C)(C)CN1C(=O)C(c2ccccc2)(c2ccccc2)N=C1N 4.25%
Cc1nc(-c2ccccn2)nc(N(C)CCc2ccccc2)c1Cl 34.8%
Nc1nccc2ccc(Oc3ccncc3)cc12 14.2%
CC(C)(C)n1nc(Cc2ccc(F)c(Cl)c2)c2c(N)ncnc21 0%
COc1cccc(-c2cc3c(Nc4cccnc4)nccc3[nH]2)c1 5%
CS(=O)(=O)c1cccc(-c2cnc3[nH]cc(-c4ccc(CCC(=O)O)cc4)c3c2)c1 0%
Nc1ncnc2c1ncn2[C@@H]1O[C@H](COS(=O)(=O)NC(=O)c2ccccc2O)[C@@H](O)[C@H]1O 9%
c1ccc(Oc2ccc(-c3cc(N4CCOCC4)[nH]n3)cc2)cc1 8%
COc1ccc(-c2cnc3ccc(N4CCCC4)nn23)cc1OC 0%
Cc1cc(Cl)c(S(=O)(=O)N2CCCC2)cc1OCC(=O)NC1CCCCC1 0%
c1ccc(Oc2ccc(-c3cc(N4CCNCC4)[nH]n3)cc2)cc1 4%
Cc1ccc(NC(=O)c2nc[nH]c2C(=O)Nc2nc3ccccc3[nH]2)c(C)c1 1.25%
CC(C)C(C(=O)Nc1ccc(S(=O)(=O)N(C)C)cc1)c1ccc(Cl)cc1 (stereo not given) 0.5%
CCN(CC)C(=O)N1CCN(C)CC1 1%
COc1cncc(-c2cncc(N3CCN(c4ccncc4)CC3)n2)c1 0%
Cc1nc2ccccn2c1C(=O)NCc1ccc(Cl)cc1 16%
c1cc(C2=NCCN2)cc(-c2cc(-c3ccc(C4=NCCN4)cc3)no2)c1 0%
CNC(=O)CNc1nc(-c2ccccn2)nc2scc(-c3ccccc3)c12 3.75%
O=C(C(Cc1c[nH]c2ccccc12)NS(=O)(=O)c1ccc(Cl)cc1)N1CCCCC1 (stereo not given) 4%
COc1ccc(C2CC(c3cccs3)=NN2C(=O)c2ccco2)cc1OC (stereo not given) 18.8%
NC(=O)c1cc(Br)ccc1OCCOc1ccccc1 1.25%
COc1cccc2c(C)nc(N=C(N)N)nc12 20.8%
CC(c1cc(Cl)cc(Cl)c1)N(C)c1ncc2c(N)nc(N)nc2n1 (stereo not given) 16.5%
CN1CCN(c2cc(-c3ccc(F)cc3)nc(-c3ccncc3)n2)CC1 12.2%
O=C1[C@@H](Oc2ccccc2)[C@@H](c2ccc(Cl)cc2)N1CCn1cnc2c(NCc3ccccc3)ncnc21 17.8%
CCc1c(C)nc(-n2nc(C)cc2NC(=O)c2ccccc2SC)[nH]c1=O 76.8%
CCS(=O)(=O)N(Cc1ccco1)Cc1cc2ccc(C)cc2nc1O 2%
O=C(NCCN1CCCC1)c1cc(NCCN2CCOCC2)nc2ccc(Cl)cc12 0%
CCCn1nnc(NC(=O)COc2ccc(C3CCCCC3)cc2)n1 0.5%
Cc1ccc(S(=O)(=O)Nc2ccc(CN3CCN(C(=O)c4cccc(C#N)c4)CC3)cc2)cc1 0.5%
O=C(COc1cccc(F)c1)Nc1nc(-c2ccccn2)cs1 8.75%

Growth inhibition, active:
O=C(Nc1nnc(-c2ccc(Cl)cc2)o1)c1cccc(C(F)(F)F)c1 85.5%
CC[C@@H]([C@H](C)O)n1ncn(-c2ccc(N3CCN(c4ccc(OC[C@@H]5CO[C@@](Cn6cncn6)(c6ccc(F)cc6F)C5)cc4)CC3)cc2)c1=O 88.5%
